Screening results: PubChem, Paczesny and Yang Labs, IUPUI and University of Michigan
ST2 IL33 inh = inhibitors of human ST2 (IL1RL1) binding to IL-33; Q01638; AlphaLISA ST2-Fc/biotin-IL-33 interaction, 1 h; inhibition, % for hits at 17 µM; hit rate 2.3% among 78,000; AID 1259354; in the data active means inhibition above about 30%
Target sequence (Q01638 whole entry, looked up): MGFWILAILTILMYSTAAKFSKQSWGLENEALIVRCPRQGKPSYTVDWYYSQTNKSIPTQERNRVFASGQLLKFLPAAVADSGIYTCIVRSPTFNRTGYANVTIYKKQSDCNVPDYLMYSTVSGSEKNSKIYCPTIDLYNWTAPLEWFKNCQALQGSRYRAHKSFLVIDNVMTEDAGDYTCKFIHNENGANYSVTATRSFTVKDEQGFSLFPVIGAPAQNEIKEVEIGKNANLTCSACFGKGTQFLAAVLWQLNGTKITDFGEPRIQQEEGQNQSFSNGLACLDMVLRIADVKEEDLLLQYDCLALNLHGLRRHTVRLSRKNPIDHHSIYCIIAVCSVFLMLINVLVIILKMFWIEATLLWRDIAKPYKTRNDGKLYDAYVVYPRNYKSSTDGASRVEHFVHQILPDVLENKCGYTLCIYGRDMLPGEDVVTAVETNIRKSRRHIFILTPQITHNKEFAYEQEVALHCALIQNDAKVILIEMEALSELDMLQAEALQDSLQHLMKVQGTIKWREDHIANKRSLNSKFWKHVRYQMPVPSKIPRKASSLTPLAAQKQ
A number is an active result; n = inactive; ! = a repeat was not active. The entries come from a sample that favours hits as a whole.

SMILES	ST2 IL33 inh
O=C(O)c1ccc(NS(=O)(=O)c2cccc3cccnc23)cc1O	n
Cc1cnccc1CN(C)C(=O)c1cccc(NC(=O)C2CCCO2)c1 (centres undefined)	n
COc1ccccc1CN(C(=O)Cc1ccc(O)c(Cl)c1)C1CC1	n
O=C(NC(c1ccco1)C(F)(F)F)c1nc(N2CCCC2)nc2c1CCCC2 (centres undefined)	n
CC(=O)N1CCC(N2C[C@H](O)C[C@H]2c2nc(CS(=O)(=O)c3ccc(F)cc3)no2)CC1	n
CCN1C(=O)N(CCc2ccccc2)C2(CCN(Cc3cccc(OC)c3OC)CC2)C1=O	n
CC1CCCC[C@H]2C(=O)C=C[C@H](O)[C@@H]2CC(=O)O1 (some centres undefined)	46%
COc1ccc(CN2CCCN(CC(=O)Nc3cccc(SC)c3)S2(=O)=O)cc1	n
CCCOc1ccc(/C=C2\N=C(c3cccc([N+](=O)[O-])c3)OC2=O)cc1OC	n
OCC1(Cc2cccc(C(F)(F)F)c2)CCN(Cc2ccnc3ccccc23)CC1	n
CCOC(=O)C1C(=O)C=C(c2cccs2)CC1c1ccc(OC)c(OC)c1 (centres undefined)	n
CC1=CC(=NS(=O)(=O)c2cccc([N+](=O)[O-])c2)C=CC1=O	n
COc1cc(OC)cc(C(=O)N(c2ccc(Br)cc2)C2C=CS(=O)(=O)C2)c1 (centres undefined)	n
O=[N+]([O-])c1ccc(/C=C/c2ccc3ccccc3n2)o1	67.0%
Cc1cc(C)cc(Oc2coc3cc(OC(=O)C(C)C)ccc3c2=O)c1	n
COc1cccc(CN2CCN(Cc3cccc(SC)c3)CC2=O)c1	n
Cn1cc(C(=O)N2CCN(c3ccccc3F)CC2)c2c3ccccc3n(C)c2c1=O	n
O=C(c1ccncc1)N1C[C@@H]2C[C@H](C1)c1ccc(-c3ccccc3CN3CCOCC3)c(=O)n1C2	n
CN(Cc1cn(C)nc1-c1ccccc1)C1CCCN(Cc2ccccc2F)C1 (centres undefined)	n
Cc1ccc(CNC(=O)c2cc(-c3ccc(Cl)s3)nc3ccccc23)o1	n
O=C1c2sc3nnc(-c4cccs4)c(=O)n3c2C(=O)N1Cc1ccccc1	n
O=C(NCc1nnc(-c2ccccc2)o1)c1cnn2c1CCCC2	n
Cc1nn(Cc2ccccc2Cl)c(C)c1NC(=O)c1cc(CC(C)C)on1	n
CN(Cc1ccco1)C(=O)c1c[nH]c2ccc(S(=O)(=O)Nc3ccccc3F)cc2c1=O	n
COc1ccc(OCC(=O)Nc2ccc(OC)cc2[N+](=O)[O-])cc1	n
SMILES	ST2 IL33 inh
O=[N+]([O-])c1ccc(N2CCN(S(=O)(=O)c3ccc(Cl)c(Cl)c3)CC2)cc1NC1CC1	30.0%
Cn1c(SCc2nc3ccccc3[nH]2)nnc1-c1ccc(NC(=O)c2ccccc2Cl)cc1	n
COCCCN1C(=O)N(Cc2ccccc2)C(=O)C12CCN(Cc1c(F)cccc1Cl)CC2	32%
COc1cc(C=O)cc(I)c1OCc1cccc(C(=O)O)c1	n
Cc1ccc([C@@H]2Nc3c(F)cccc3[C@@H]3C=CC[C@@H]32)cc1	n
COc1ccc(OC)c(NC(=O)c2coc(=O)c3ccccc23)c1	n
Cc1nc(NCc2nncn2CCc2ccccc2)c2cnn(C)c2n1	n
O=c1oc2ccc(Br)cc2cc1-c1nnc(-c2cccc(Br)c2)o1	n
Cc1ccc(NC(=O)c2cnccn2)c(Br)c1	39%
COc1ccc(C(=O)Nc2cccc(NC(=O)c3ccccc3Cl)c2)cc1Br	59.0%
Cc1ccc2nc(COc3cccc(NC(=O)c4cccc(Br)c4)c3)cc(=O)n2c1	n
C=C(C)Cn1c(C(C)NC(=O)CC)nc2ccccc21 (centres undefined)	n
O=[N+]([O-])c1cc(CN2CCOCC2)c(O)c2ncccc12	n
CC(C)SCCn1nc(C2CCCNC2)n(-c2ccccc2)c1=O (centres undefined)	n
COc1ccc2cc3cc(C(=O)Nc4ccc(OC)c(Cl)c4)oc3nc2c1	31%
COC(=O)C1(C(=O)NC(C)C(=O)N(C)C)CC1 (centres undefined)	n
CCC1CCCCN1CCNS(=O)(=O)c1cccc2nsnc12 (centres undefined)	n
O=C(Nc1ccc(Cl)cc1)c1cc2c3c(c1)C1C=CCC1CN3CC1CC=CC21 (centres undefined)	n
CCOc1cc(C(=O)Nc2cc(Cl)c(OC)cc2OC)cc(OCC)c1OCC	n
COc1cc(C(=O)Nc2ccc(-c3nc4cc(C)ccc4o3)c(O)c2)cc(OC)c1OC	n
Cc1nccn1-c1ccc(CNC(C)CO)cc1 (centres undefined)	n
O=C(c1ccoc1)N1CCCC(CO)(CCOc2ccccc2)C1 (centres undefined)	n
COc1ccccc1NC(=O)N1C[C@@H]2OCC(=O)N(Cc3ccccn3)[C@@H]2C1	n
Nc1nc(-c2ccc([N+](=O)[O-])cc2)cs1	n
O=[N+]([O-])c1cc(C(F)(F)F)ccc1N1CCc2ccccc21	68%
SMILES	ST2 IL33 inh
c1ccc(-c2nc3c4c5c(sc4ncn3n2)CCCCC5)cc1	n
COc1cccc(-c2nnnn2[C@H]2CO[C@H]3[C@@H]2OC[C@@H]3NC(=O)c2ccc(C(F)(F)F)cc2)c1	n
O=C(Oc1cc(O)c2c(c1)O[C@@H](c1ccc(O)c(O)c1)[C@H](O)C2)c1cc(O)c(O)c(O)c1	n
COc1ccc(Nc2ccccc2C(=O)O)cc1	35%
CCN(CC)CCCNCc1c(F)cccc1Cl	n
CCn1c(CC2CCNCC2)nn(Cc2cc(=O)n3ccc(C)cc3n2)c1=O	n
O=C1c2ccccc2C(=O)N1CCc1ccccc1	n
O=[N+]([O-])c1ccc(C2Nc3c(cccc3C(F)(F)F)C3C=CCC32)cc1 (centres undefined)	n
CC1(C)CC(=O)C2=C(C1)Nc1ccccc1N(C(=O)Cc1ccc(Cl)cc1)C2c1cccnc1 (centres undefined)	40%
CCOc1ccc(NC2=CC(=NS(=O)(=O)c3ccc(F)cc3)c3ccccc3C2=O)cc1	95.0%
O=C1Nc2ccc(Br)cc2C(=O)N2CCN(C(=O)c3cccc(F)c3)C[C@H]12	37.0%
CC1=NN(c2ccc(Cl)c(Cl)c2)C(=O)/C1=C/c1cccs1	54%
COc1ccc(NC(=O)CSc2ncccn2)cc1	n
COc1cc(Br)c(CCNC(=O)c2ccccc2)cc1OC	n
Cc1ncsc1CCN(C)Cc1cccc(-n2cccn2)c1	n
COC(=O)c1c(NC(=O)c2cc([N+](=O)[O-])nn2Cc2ccccc2)sc2c1CCCC2	n
COc1ccc(C(O)=C2C(=O)C(=O)N(CCCN(C)C)C2c2cccs2)c(C)c1 (centres undefined)	n
Cc1[nH]n(-c2ccc(Cl)cc2)c(=O)c1C=Nc1cccc(Nc2ccccc2)c1	30.0%
CC(NC(=O)Cn1c(=O)sc2ccccc21)c1ccccc1 (centres undefined)	n
c1cc2c(-c3ccc(CN4CCOCC4)cn3)cc(NC3CCCC3)nc2[nH]1	n
CC1(C)CC2CC(C)(CN2C(=O)c2cc(-c3cccc(Cl)c3)on2)C1 (centres undefined)	n
CC(C)Oc1ccc(C(=O)NCc2cccnc2N2CCN(C)CC2)cc1	n
COCC(=O)Nc1cc(C(=O)N2CCC(Oc3ccccc3F)CC2)c2c(c1)nc(C1CCC1)n2C	n
COc1ccc(S(=O)(=O)N=C2C=CC(=O)c3ccccc32)cc1	39.0%
COc1ccc(S(=O)(=O)N2CCN(S(=O)(=O)c3ccc(C)cc3)CC2)cc1	n
CCOc1ccc(S(=O)(=O)N=C2C=C(Nc3ccccc3)C(=O)c3ccccc32)cc1	87.0%
O=C1CC(c2cccs2)CC2=C1C(c1cccc([N+](=O)[O-])c1)Nc1ccccc1N2 (centres undefined)	n
